Laboratory results from PubChem BioAssay (NCATS).
Inconclusive results are not listed. Entries that show only a call come without a potency. Unmarked numbers belong to inactive results. Active and inactive are the calls of the source. Calls follow the shape of the dose curve; as a rule, active = well fitted curve in the direction sought with a large enough effect; inconclusive = small, poorly fitted or top-dose-only effect, or another doubt; inactive = no such curve, though single readings can be large; an effect the other way counts as inactive or inconclusive.

What was measured:
[1] = biological target: Aldehyde dehydrogenase, mitochondrial (Homo sapiens) (UniProt P05091); assay: qHTS for Inhibitors of the Aldehyde Dehydrogenase Family (ALDH2) Primary screen (AID 2061308); also: nearly all actives have a fitted effect of over 55% in size
[2] = biological target: Retinaldehyde dehydrogenase 3 (Homo sapiens) (UniProt P47895); assay: qHTS for Inhibitors of the Aldehyde Dehydrogenase Family (ALDH1A3) Primary screen (AID 2061315)

Row | SMILES | Potency [1] | Potency [2] | activity change, negative = inhibition [1] | activity change, negative = inhibition [2]
1 | O=S(=O)(NC[C@@H]1CCC[C@H](CNS(=O)(=O)c2c(F)cccc2F)C1)c1ccc2c(c1)OCCO2 | inactive | inactive | – | –
2 | COc1cccc(-c2ccc3ncnc(NCc4cc(C)cs4)c3c2)c1 | inactive | inactive | – | –
3 | COc1ccc(C2c3c(ncn(CCN4CCOCC4)c3=N)Oc3ccc4ccccc4c32)cc1 (stereo unspecified) | inactive | inactive | – | –
4 | CC(=O)c1ccc(N2CCN(S(=O)(=O)c3ccc4c(c3)CCCN4C(C)=O)CC2)cc1 | inactive | inactive | – | –
5 | CS(=O)(=O)c1ccc(C(=O)OCC(=O)N2CCN(CCC3CCCCC3)CC2)cc1[N+](=O)[O-] | inactive | inactive | – | –
6 | COC1C=C([C@@H]2CC=C3[C@@]4(C)C(CC[C@]32C)[C@@]2(C)C=CC(=O)C(C)(C)C2C[C@H]4OC(C)=O)C(=O)O1 (stereo partly specified) | inactive | inactive | – | –
7 | Nc1ccc(-c2cccc3c(=O)cc(N4CCOCC4)oc23)cc1 | inactive | inactive | – | –
8 | c1cc(NC2CCNCC2)nc(-c2cnc3ccccn23)c1 | inactive | inactive | – | –
9 | Cc1ccc(S(=O)(=O)Nc2cnccc2C(=O)Nc2nc(-c3ccccc3Cl)cs2)cc1 | inactive | inactive | – | –
10 | O=S(=O)(NC1CCC(CNS(=O)(=O)c2c(F)cccc2F)CC1)c1ccc2c(c1)OCCO2 (stereo unspecified) | inactive | inactive | – | –
11 | Cc1nc(CNc2ncnc3ccc(-c4sc(C)nc4C)cc23)cs1 | inactive | inactive | – | –
12 | O=S(=O)(NCC1CC1)c1ccc(Nc2nccc(N3CCCc4cc(O)ccc43)n2)cc1 | inactive | inactive | – | –
13 | Cc1cnc(-c2ccccc2C(C)C)nc1NCc1cccs1 | inactive | inactive | – | –
14 | COc1ccc(C2Nc3ccccc3C(=O)N2CCCN(C)C)cc1COc1c(C)cc(NC(C)=O)cc1C (stereo unspecified) | inactive | inactive | – | –
15 | CCOc1cccc(-c2cc(-c3n[nH]c(=O)n3CC)c3ccccc3n2)c1 | inactive | inactive | – | –
16 | O=C([C@@H](Cc1ccc(O[S+](=O)([O-])c2cccnc2)cc1)N[S+](=O)([O-])c1cccc2cccnc12)N1CCN(c2ccccc2)CC1 | inactive | inactive | – | –
17 | Cc1ccc(NS(=O)(=O)c2ccc3c(c2)CCC(=O)N3)cc1C | inactive | inactive | – | –

Row | SMILES | Potency [1] | Potency [2] | activity change, negative = inhibition [1] | activity change, negative = inhibition [2]
18 | N#CCC(C1CCCC1)n1cc(-c2ncnc3[nH]ccc23)cn1 (stereo unspecified) | inactive | inactive | – | –
19 | CCOc1ccccc1-c1nnc2n1N=C(c1cc(OC)ccc1OC)CS2 | inactive | inactive | – | –
20 | NC(=O)C1CCN(c2nc(-c3cccc([N+](=O)[O-])c3)cs2)CC1 | inactive | inactive | – | –
21 | O=C(Nc1cccc2c1cnn2-c1ccc(F)cc1)c1ccccn1 | inactive | inactive | – | –
22 | CC1(C)CC[C@]2(C(=O)OC3OC(CO)C(O)C(O)C3O)CC[C@]3(C)C(=CCC4[C@@]5(C)CC[C@H](OC6OC(C(=O)O)C(O)C(O)C6O)C(CO)(CO)C5CC[C@]43C)[C@@H]2C1 (stereo partly specified) | inactive | inactive | – | –
23 | Fc1cccc(Nc2nc(-c3ccncc3)nc3ccccc23)c1 | inactive | inactive | – | –
24 | C[C@@H]1O[C@@H](O[C@H]2[C@H](OC(=O)[C@]34CCC(C)(C)C[C@H]3C3=CCC5[C@@]6(C)C[C@H](O)[C@H](O[C@@H]7O[C@H](CO)[C@@H](O)[C@H](O)[C@H]7O)[C@](CO)(C(=O)O)C6CC[C@@]5(C)[C@]3(C)C[C@H]4O)OC[C@H](O)[C@@H]2O)[C@H](O)[C@H](O)[C@H]1O[C@@H]1OC[C@@H](O)[C@H](O[C@@H]2OC[C@](O)(CO)[C@H]2O)[C@H]1O (stereo partly specified) | – | – | 7.32% [at 11.2 µM] | 18.8% [at 11.2 µM]
25 | CC(=O)Nc1cccc(-c2csc(Nc3cc(C)ccn3)n2)c1 | inactive | inactive | – | –
26 | O=C(Nc1ccc(S(=O)(=O)Nc2nccs2)cc1)C1CCC2(CCC2)CC1 | inactive | inactive | – | –
27 | CN1CCN(Cc2cc(COCc3ccccc3)c3cccnc3c2O)CC1 | inactive | inactive | – | –
28 | COC(=O)c1ccc(O)c2ncc(-c3ccc(C(=O)N4CCN(C)CC4)cc3)cc12 | inactive | inactive | – | –
29 | CC(C)(C)OC(=O)CC(=O)NNC(=O)c1nc2ccccc2[nH]1 | inactive | inactive | – | –
30 | O=C1CCc2cc(S(=O)(=O)Nc3ccc4ncccc4c3)ccc2N1 | inactive | inactive | – | –
31 | Cc1cc(N[S+](=O)([O-])c2cc3c(cc2Cl)CCC(=O)N3)ccc1Cl | inactive | inactive | – | –
32 | O=C(OCC#CCSc1nnc(-c2ccc3ccccc3c2)o1)c1ccsc1 | inactive | inactive | – | –
33 | O=C(Nc1ccc(-c2ccccc2)nc1)c1cccs1 | inactive | inactive | – | –
